The nature of assay [1]: stimulators of insulin release from INS-1E, primary screen, cell-based, 5 mM glucose, NPC library (AID 1117329;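 active = compound raises insulin release from rat beta cells at 5 mM glucose, no numeric limit stated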). The settings on record: rat INS-1E insulin secretion, at 10 µM, stronger effect = higher value.
Assay [2] is described as follows: growth inhibition of GSK3B-pretreated HCT116 cells – cell-based, CellTiter-Glo, 0.2 to 20 µM (AID 1117336;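 active = compounds lowering colon cancer cell viability after pretreatment blocking the GSK3B kinase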). Conditions: HCT116 viability after GSK3B inhibitor, at 20 µM, stronger effect = higher value. Background: ATP-based viability assays read luminescence as a measure of living cells.
The nature of assay [3]: inhibition of endothelial tube formation, primary screen, imaging, VEGF stimulated, CD31 staining, tube area, NPC library (AID 1117340;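 active = compound that reduces growth-factor-driven endothelial tube area in a mixed cell culture, no cutoff stated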). The settings on record: VEGF-stimulated ADSC/ECFC co-culture, at 10 µM, stronger effect = higher value.
Assay [4] is described as follows: glucagon-like peptide 1 release enhancers, primary assay, NCI-H716 cell line, NPC library (AID 1117341;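 active = compound raises GLP1 secretion from the human gut endocrine cells, with no numeric limit stated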). The settings on record: NCI-H716 cells, at 10 µM, stronger effect = higher value.
The nature of assay [5]: HCT116 colon cancer cell growth inhibition, primary screen, CellTiter-Glo luminescence, NPC library (AID 1117342;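 active = compounds that lower survival of HCT116 colon cancer cells in the luminescence readout, no numeric limit stated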). The settings on record: at 20 µM (top of the series).
Assay [6] in a line: CellTiter-Glo luminescent readout of SW480 viability loss, NPC library primary (AID 1117343;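 active = compounds that lower viability of the colon cancer cells in the luminescence readout, with no numeric limit stated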). The settings on record: CellTiter-Glo luminescence; at 20 µM (top of the series).
The nature of assay [7]: decreased DLD-1 cellular survival, CellTiter-Glo luminescent readout, NPC compound collection, primary HTS (AID 1117346;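 active = compounds that lower survival of DLD-1 colon cancer cells in the luminescence readout, no cutoff given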). The settings on record: DLD-1 viability, CellTiter-Glo luminescence; at 20 µM (top of the series).
In assay [8] the target is 6-phosphogluconate dehydrogenase, decarboxylating (Homo sapiens) (UniProt P52209). The assay is described as follows: 6PGD enzyme inhibitors, primary screen, biochemical, human, recombinant enzyme, NADPH absorbance (AID 1159550;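 active = at least 20% inhibition of 6-phosphogluconate dehydrogenase activity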). The settings on record: recombinant 6PGD, NADPH absorbance 341 nm; at 10 µM; stronger effect = higher value.
The nature of assay [9]: differential killing of epithelial or mesenchymal cells, primary screen, imaging, PC-3E GFP, TEM4-18 mCherry, co-culture (AID 1345086).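 For all read-outs here: cells exposed to compound for 72 h before imaging.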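 For red/green cell ratio (normalised): normalised mesenchymal count divided by normalised epithelial count so high means epithelial killing.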 The settings on record: imaging cell counts, at 1 µM; for red/green cell ratio (normalised): actives lie on both sides, counts scaled to control wells, 1 = unselective.
Assay [10] can be described thus: growth inhibition of DIPG glioma cells, dose response, cell-based, SU-DIPG-XVII, MIPE5.0, CellTiter-Glo, qHTS (AID 1347060; cut-off not given, nearly all actives have AC50 up to about 26 µM;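 for AC50: cells exposed to compound for 48 hours before viability readout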). The settings on record: SU-DIPG-XVII viability, CellTiter-Glo ATP luminescence.
A short description of assay [11]: growth inhibition of DIPG glioma cells, dose response, cell-based, SU-DIPG-XIII, MIPE4.0, CellTiter-Glo, qHTS (AID 1347061; cut-off not given, nearly all actives have AC50 up to about 37 µM;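 note: cells exposed to compound for 48 hours before readout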). Conditions: SU-DIPG-XIII viability, CellTiter-Glo ATP luminescence.
Assay [12] is described as follows: growth inhibition of DIPG glioma cells, dose response, cell-based, JHH-DIPG-1, MIPE4.0, CellTiter-Glo, qHTS (AID 1347062; cut-off not given, nearly all actives have AC50 up to about 27 µM;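 for AC50: cells exposed to compound for two days before readout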). Conditions: JHH-DIPG-1 viability, CellTiter-Glo ATP luminescence.
Assay [13] can be described thus: growth inhibition of DIPG glioma cells, dose response, cell-based, SU-DIPG-IV, MIPE4.0, CellTiter-Glo, qHTS (AID 1347063; cut-off not given, nearly all actives have AC50 up to about 30 µM;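 note: compound exposure lasted 48 hours before the viability readout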). Conditions: SU-DIPG-IV viability, CellTiter-Glo ATP luminescence.
Assay [14] is described as follows: growth inhibition of DIPG glioma cells, dose response, cell-based, SU-DIPG-XIII, MIPE5.0, CellTiter-Glo, qHTS (AID 1347064; cut-off not given, nearly all actives have AC50 up to about 23 µM;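 for AC50: cells exposed to compound for 48 hours before the viability read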). Conditions: SU-DIPG-XIII viability, CellTiter-Glo ATP luminescence.
Assay [15] deals with Aerobactin synthetase IucA (Klebsiella pneumoniae). The assay is described as follows: IucA aerobactin synthetase inhibitors, biochemical, Tocris library, absorbance (AID 1345561; call rule not given here;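 note: 100% = enzyme without compound and 0% = no enzyme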). Conditions: purified IucA enzyme assay, absorbance (OD) read-out; stronger effect = lower value;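 tested at 8 µM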.
[16] abbreviates: measured here: epithelial PC-3E GFP cell survival.
The mark [17] stands for this setting: measured here: mesenchymal TEM4-18 mCherry cell survival.

The structures appear in SMILES notation. Values joined by “and” are separate entries in the source; they are usually repeats but may differ in a detail not shown here. Equal entries are not always repeated. Results filed as inconclusive are left out. Active and inactive are the calls of the source.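 Rule for the calls, unless noted: active = compounds killing one labelled cell type while sparing the other, by normalised counts and ratio limits, not self-fluorescent; inactive = the rest.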

One may read the inhibition as the change of the read-out against control, counted positive when it falls. One may read the AC50 as the concentration giving half of the maximal activity seen. By remaining activity is commonly meant the signal under treatment as a percentage of the control signal.

6-phosphogluconate dehydrogenase, decarboxylating (Homo sapiens), sequence (P52209 whole entry, looked up): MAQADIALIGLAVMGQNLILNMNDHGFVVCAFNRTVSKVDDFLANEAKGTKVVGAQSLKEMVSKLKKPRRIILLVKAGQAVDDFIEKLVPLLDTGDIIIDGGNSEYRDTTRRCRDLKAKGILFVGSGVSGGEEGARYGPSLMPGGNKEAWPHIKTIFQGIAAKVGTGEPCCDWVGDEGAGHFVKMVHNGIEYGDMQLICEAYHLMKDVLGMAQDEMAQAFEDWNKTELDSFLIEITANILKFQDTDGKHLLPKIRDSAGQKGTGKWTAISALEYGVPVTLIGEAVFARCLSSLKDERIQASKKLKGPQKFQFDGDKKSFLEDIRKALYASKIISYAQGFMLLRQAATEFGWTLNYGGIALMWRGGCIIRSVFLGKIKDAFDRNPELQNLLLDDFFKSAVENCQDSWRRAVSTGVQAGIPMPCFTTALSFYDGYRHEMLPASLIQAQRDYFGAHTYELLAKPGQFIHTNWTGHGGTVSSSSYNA

Consider `O=C(O)c1cn(-c2ccc(F)cc2)c2cc(N3CCNCC3)c(F)cc2c1=O`, for which the insulin secretion stimulation in assay [1] was 0.8% (inactive). The viability decrease in assay [2] is 28.3% (inactive). For the same molecule, the tube area decrease in [3] is -4.3% (inactive). In addition, in [4], the GLP1 secretion stimulation was -2.6% (inactive). For the same molecule, the inhibition of viability in assay [5] was 29.7% (inactive). The viability decrease (inhibition) in [6] is -14.9% (inactive); in assay [7], -10.5% (inactive). For the same molecule, the inhibition in [8] was 0.148% (inactive). Also, the red/green cell ratio (normalised) in assay [9] is 0.95 (inactive) and 0.88 (inactive). Moreover, the normalised cell number in assay [9] (setting [16]) is 1.1 and 0.99; in assay [9] (setting [17]), 1.04 and 0.87. Moreover, the result in [10], in [11], in assay [12], in [13] and in assay [14] was inactive.
In the case of `O=C(Nc1ccc([N+](=O)[O-])cc1Cl)c1cc(Cl)ccc1O`, the insulin secretion stimulation in assay [1] is -1.7% (inactive). For the same molecule, the viability decrease in assay [2] is 99.7% (active). Besides, the tube area decrease in assay [3] was 103% (active). In addition, the GLP1 secretion stimulation in assay [4] was 3.3% (inactive). Further, the inhibition of viability in assay [5] was 107% (active). Moreover, the figures for the viability decrease (inhibition) in [6] and in assay [7] were 120% (active) and 102% (active), respectively. The inhibition in assay [8] was 9.61% (inactive). Also, in assay [9], the red/green cell ratio (normalised) is 0.66 (inactive). The values for the normalised cell number in assay [9] (setting [16]) and in [9] (setting [17]) were 0.36 and 0.24, respectively. Further, the AC50 in [10] is 1050 nM (active); in [11], 935 nM (active); in [12], 1660 nM (active); in assay [13], 1660 nM (active); in assay [14], 1180 nM (active).
On to `CN(C)c1ccc(C(=C2C=CC(=[N+](C)C)C=C2)c2ccc(N(C)C)cc2)cc1`, for which, in assay [1], the insulin secretion stimulation was -0.2% (inactive). Besides, the viability decrease in assay [2] was 104% (active). In assay [3], the tube area decrease was 108% (active). Also, in assay [4], the GLP1 secretion stimulation was -16% (inactive). In addition, the inhibition of viability in assay [5] was 103% (active). Further, the viability decrease (inhibition) is 146% (active) in assay [6] and 106% (active) in assay [7]. The inhibition in assay [8] is 5.37% (inactive). Further, the red/green cell ratio (normalised) in assay [9] is 3.62 (active). For the same molecule, the figures for the normalised cell number in assay [9] (setting [16]) and in assay [9] (setting [17]) were 0.14 and 0.5, respectively. In addition, the AC50 in assay [10] was 1480 nM (active); in assay [11] it was 2960 nM (active); in assay [12], 235 nM (active); in assay [13] it was 148 nM (active); in assay [14] it was 1480 nM (active).
As for `O=c1c(-c2ccc(O)cc2)coc2cc(O)cc(O)c12`, in [1], the insulin secretion stimulation is 0.8% (inactive). The viability decrease in assay [2] was 36.1% (inactive). Besides, in assay [3], the tube area decrease was 54.6% (active). Also, in [4], the GLP1 secretion stimulation was 7% (inactive). For the same molecule, the inhibition of viability in assay [5] is -0.9% (inactive). Besides, the viability decrease (inhibition) was 94.1% (active) in assay [6] and 8.45% (inactive) in assay [7]. Also, the inhibition in assay [8] was 3.56% (inactive). Moreover, the red/green cell ratio (normalised) in [9] is 0.95 (inactive). Besides, the normalised cell number amounted to 0.96 in assay [9] (setting [16]) and 0.91 in assay [9] (setting [17]). Also, the remaining activity in assay [15] is 121% (inactive). Moreover, the molecule was called inactive in [11], in assay [12], in assay [13] and in assay [14].
As to `CN(C)CCc1c[nH]c2ccc(CS(=O)(=O)N3CCCC3)cc12`, the insulin secretion stimulation in [1] is 2.7% (inactive). Besides, the viability decrease in assay [2] is -11% (inactive). In assay [3], the tube area decrease was 8.7% (inactive). Further, the GLP1 secretion stimulation in assay [4] was 1.2% (inactive). In addition, the inhibition of viability in assay [5] was 1.33% (inactive). In addition, the viability decrease (inhibition) in assay [6] was 28.9% (inactive); in assay [7], -7.1% (inactive). In addition, the inhibition in assay [8] was -1.67% (inactive). For the same molecule, the red/green cell ratio (normalised) in assay [9] is 1.06 (inactive). For the same molecule, the normalised cell number in assay [9] (setting [16]) amounted to 0.96; in assay [9] (setting [17]), 1.02. Also, the result in assay [10], in [11] and in assay [12] was inactive.
For the molecule `Cc1ccc(S(=O)(=O)NC(=O)NN2CC3CCCC3C2)cc1` (centres undefined), the insulin secretion stimulation in assay [1] was 42.6% (active). The viability decrease in assay [2] was -5.85% (inactive). Besides, in assay [3], the tube area decrease was -26.1% (inactive). The GLP1 secretion stimulation in [4] was 0.8% (inactive). Besides, the inhibition of viability in assay [5] is -22.6% (inactive). Further, the viability decrease (inhibition) in assay [6] was 22.3% (inactive); in [7], -0.5% (inactive). Further, the inhibition in assay [8] is 2.59% (inactive). In [9], the red/green cell ratio (normalised) is 0.84 (inactive). The values for the normalised cell number in [9] (setting [16]) and in assay [9] (setting [17]) were 1.15 and 0.96, respectively. The outcome in assay [10], in [11] and in assay [14] was inactive. The AC50 in assay [12] was 20900 nM (active).
As for `Nc1nc(=S)c2[nH]cnc2[nH]1`, the insulin secretion stimulation in assay [1] was -2% (inactive). In addition, the viability decrease in assay [2] is 47.4% (active). Besides, the tube area decrease in assay [3] is 104% (active). Moreover, the GLP1 secretion stimulation in assay [4] was 1.9% (inactive). In addition, the inhibition of viability in assay [5] is 96.4% (active). Further, the viability decrease (inhibition) in [6] is 101% (active); in assay [7] it was 52.9% (active). Besides, in assay [8], the inhibition was 4.15% (inactive). In [9], the red/green cell ratio (normalised) is 1.29 (inactive). Besides, the normalised cell number in assay [9] (setting [16]) was 0.83; in [9] (setting [17]), 1.07. For the same molecule, the AC50 in [10] is 590 nM (active); in [12], 833 nM (active); in assay [13], 7430 nM (active); in [14], 2350 nM (active).
Take `NS(=O)(=O)c1cc2c(cc1Cl)NC(C(Cl)Cl)NS2(=O)=O` (centres undefined): the insulin secretion stimulation in [1] was 1.15% (inactive). The viability decrease in [2] is 13.9% (inactive). The tube area decrease in assay [3] is -20.1% (inactive). The GLP1 secretion stimulation in assay [4] was 0.9% (inactive). The inhibition of viability in assay [5] was -37.1% (inactive). The viability decrease (inhibition) in [6] is -6.6% (inactive); in assay [7], 6.3% (inactive). The inhibition in [8] was 17.4% (inactive). Besides, the red/green cell ratio (normalised) in [9] is 1.22 (inactive). In addition, the normalised cell number worked out at 0.88 in [9] (setting [16]) and 1.08 in [9] (setting [17]). The molecule was called inactive in [10], in [12] and in [13].
Take `O=c1oc2c(O)c(O)cc3c(=O)oc4c(O)c(O)cc1c4c23`: the insulin secretion stimulation in assay [1] was -0.1% (inactive). Also, in assay [2], the viability decrease was 24.7% (inactive). Also, the tube area decrease in assay [3] was 58% (active). For the same molecule, the GLP1 secretion stimulation in assay [4] is -2.3% (inactive). Also, the inhibition of viability in assay [5] was 19.7% (inactive). Also, the results for the viability decrease (inhibition) in assay [6] and in assay [7] were 75.1% (active) and 30.7% (inactive), respectively. Moreover, the inhibition in assay [8] was -6.65% (inactive). Further, the red/green cell ratio (normalised) in assay [9] was 0.99 (inactive). For the same molecule, the results for the normalised cell number in assay [9] (setting [16]) and in [9] (setting [17]) were 0.85 and 0.84, respectively. The molecule was called inactive in [10], in assay [11], in assay [12] and in [14].
Consider `COC(=O)Nc1nc2ccc(S(=O)c3ccccc3)cc2[nH]1` (centres undefined), for which the insulin secretion stimulation in [1] was -2.4% (inactive). Further, the viability decrease in assay [2] was 93.5% (active). Moreover, the tube area decrease in [3] was 110% (active). Also, the GLP1 secretion stimulation in assay [4] was 8% (inactive). Further, the inhibition of viability in assay [5] was 92.2% (active). Also, the viability decrease (inhibition) in assay [6] was 96% (active); in assay [7], 88% (active). In assay [8], the inhibition is 17.4% (inactive). Further, the red/green cell ratio (normalised) in assay [9] was 0.97 (inactive). Further, the normalised cell number in assay [9] (setting [16]) was 0.97; in assay [9] (setting [17]) it was 0.95. The AC50 in [10] was 18600 nM (active).

The record behind these values is PubChem BioAssay.
